GSTO1 counter: blocks human GSTO1 in RBBP9 counter-screen. 1.1% of 300,000 active. recombinant GSTO1, activity-based probe fluorescence polarization. AID 1974. inhibition, % at 5.96 µM;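 active = inhibition above the campaign mean inhibition plus 3 SD, cut at about 35% in these data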;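 also: 0% = GSTO1-1 with DMSO and 100% = wells lacking GSTO1-1 enzyme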
Target sequence (P78417 whole entry, looked up): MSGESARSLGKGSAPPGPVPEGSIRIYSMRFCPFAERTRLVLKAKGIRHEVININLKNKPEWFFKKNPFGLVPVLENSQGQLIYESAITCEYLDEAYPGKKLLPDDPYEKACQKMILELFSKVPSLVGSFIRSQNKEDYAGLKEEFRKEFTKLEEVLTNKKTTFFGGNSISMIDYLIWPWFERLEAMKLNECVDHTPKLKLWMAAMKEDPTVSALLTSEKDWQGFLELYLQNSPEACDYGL
PAD4 FP inh: blocks human protein arginine deiminase 4; 0.41% of 330,000 active; Q9UM07; recombinant PAD4, RCA probe fluorescence polarization; inhibition, % at 6.36 µM;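 active = percent inhibition above a cutoff equal to the mean of all tested compounds plus 3 SD, cut at about 15% in these data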;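 also: 0% = PAD4 with RCA probe and DMSO and 100% = probe without PAD4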
LYPLA1 inh: blocks human lysophospholipase 1, a PME1 counter-screen; O75608; inhibition, % at 5.9 µM; recombinant LYPLA1, FP-Rh probe fluorescence polarization; 0.16% of 320,000 active;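 active = inhibition above the mean of all tested compounds plus 3 SD, set per campaign, cut at about 14% in these data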;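 also: inhibitors block serine hydrolase probe labeling of LYPLA1 so polarization falls; 0% = enzyme with DMSO and 100% = wells lacking LYPLA1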
PME-1 inh: PME-1 (human) inhibition; 0.53% of 320,000 active; inhibition, % at 5.9 µM; recombinant PME-1, FP-Rh probe fluorescence polarization;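 active = inhibition above the campaign mean of all compounds plus 3 SD, cut at about 26% in these data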;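 also: competitive labeling of PME-1 active site by serine hydrolase directed probe; 0% = PME-1 with DMSO and 100% = wells lacking PME-1 enzyme; inhibitors block probe labeling so polarization falls and inhibition rises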
Target sequence (Q9Y570 whole entry, looked up): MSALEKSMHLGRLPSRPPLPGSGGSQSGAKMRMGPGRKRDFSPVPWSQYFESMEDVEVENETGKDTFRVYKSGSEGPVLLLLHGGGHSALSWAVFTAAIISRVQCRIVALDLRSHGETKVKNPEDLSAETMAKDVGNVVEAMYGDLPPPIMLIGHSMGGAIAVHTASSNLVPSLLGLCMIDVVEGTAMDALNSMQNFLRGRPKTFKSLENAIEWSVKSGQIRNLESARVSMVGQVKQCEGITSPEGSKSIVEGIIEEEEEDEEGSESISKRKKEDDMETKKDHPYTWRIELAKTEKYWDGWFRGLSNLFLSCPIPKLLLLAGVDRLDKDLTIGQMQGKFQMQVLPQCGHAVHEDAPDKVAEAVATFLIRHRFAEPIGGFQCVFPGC
Fam108B counter: blocks mouse Fam108B hydrolase in RBBP9 counter-screen; recombinant Fam108B, FP-Rh probe fluorescence polarization; inhibition, % at 9.51 µM; 0.33% of 300,000 active; AID 1947;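 active = inhibition above the screen mean inhibition plus 3 SD, computed separately per campaign, cut at about 18% in these data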;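 also: inhibitors lower polarization as less probe binds the enzyme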
LYPLA2 inh: blocks human lysophospholipase 2, a PME1 counter-screen. recombinant LYPLA2, FP-Rh probe fluorescence polarization. AID 2177. 0.38% of 320,000 active. inhibition, % at 5.9 µM;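 active = inhibition above the screen-wide mean plus 3 SD, limit set per campaign, cut at about 26% in these data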;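 also: 0% = LYPLA2 with DMSO and 100% = wells lacking LYPLA2 enzyme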
GSTO1 inh conf: confirmation of human GSTO1 inhibitors; 54% of 2,400 active; AID 2176; inhibition, % at 5.96 µM; shares compounds with GSTO1 counter; recombinant GSTO1, probe fluorescence polarization;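 active = inhibition above the primary screen's cutoff, its mean inhibition plus 3 SD, cut at about 35% in these data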;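 also: loss of polarization as inhibitors block binding of rhodamine sulfonate ester activity probe; 0% = GSTO1 with DMSO and 100% = wells lacking GSTO1 enzyme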
GSTO1 ABPP inh: GSTO1 (human) inhibition by gel ABPP. 30% of 130 active. inhibition, % at 1 µM. shares compounds with GSTO1 counter. recombinant GSTO1, gel ABPP SE-Rh probe fluorescence. AID 463110;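 active = inhibition of the enzyme GSTO1 above about 75%, limit read from the data; inactive = inhibition below that limit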
Numbers without * were called inactive; nt = not tested or not shown. Only some compounds are listed: those with a hit (about 1.8% of all), similar ones and a draw of the others.

SMILES | GSTO1 counter | PAD4 FP inh | LYPLA1 inh | PME-1 inh | Fam108B counter | LYPLA2 inh | GSTO1 inh conf | others
CC(C)c1cc2c(c(O)c1O)[C@@]13CCCC(C)(C)C1CC2OC3=O (some centres undefined) | 40.6* | 4.3 | -5.1 | -3.6 | -2.2 | 2.3 | 8.1
COc1ccc(NC(=O)CCC(=O)c2ccc(Cl)cc2)cn1 | nt | -3.7 | -3.5 | -0.5 | nt | -6.8 | nt
O=C(CSc1nnc(-c2ccco2)o1)c1ccc(F)c(F)c1 | 37.5* | -1.7 | 7.0 | 0.0 | -0.8 | 9.6 | 30.6
Cc1ccc(SCc2[nH]nc3c2C(C(C)C)C(C#N)=C(N)O3)cc1 (centres undefined) | -7.6 | -4.9 | 2.5 | -6.2 | -5.5 | 3.4 | nt
CC(C)Cn1c(=O)c2c(nc3n2CC(C)CN3Cc2ccccc2)n(C)c1=O (centres undefined) | 0.3 | 0.2 | 1.0 | -0.7 | -3.6 | 3.8 | nt
CCN(CC(=O)NC(C)C)C(=O)Cc1ccc(C)c(C)c1 | -4.3 | 6.7 | -6.0 | -3.0 | 0.7 | 0.0 | nt
Cc1ccc2oc(C(=O)N(C)CCC(O)c3ccccc3)c(C)c2c1 (centres undefined) | 5.0 | -5.6 | -2.5 | 4.8 | 0.3 | 3.4 | nt
COC1=CC(=O)CC(C)C12Oc1cc(OC)cc(OC)c1C2=O (centres undefined) | 47.1* | 2.0 | -0.1 | 3.1 | -0.1 | 2.5 | 33.3
O=C(CN1CCCCCC1)Nc1cc([N+](=O)[O-])ccc1Cl | 57.1* | -0.4 | 9.8 | -9.6 | -0.2 | 18.0 | 14.1
Oc1cccc(/C=N/NC(=S)NCCN2CCOCC2)c1O | 88.4* | -3.9 | 1.4 | -6.9 | -1.2 | -4.1 | 58.2*
Cc1cc(C)nc(NN=C(c2ccccc2)c2ccccc2)n1 | -1.6 | -6.0 | -1.2 | -6.0 | -3.9 | -0.8 | nt
CCOC(=O)c1c(C)n(-c2ccc(C)cc2)c2c(CC(C)=O)c(Br)c(OC)c(O)c12 | 2.1 | -6.3 | -0.3 | -0.6 | 1.8 | -0.9 | nt
CCN1CCN(C2=C(NS(=O)(=O)c3ccc(NC(C)=O)cc3)C(=O)c3ccccc3C2=O)CC1 | 50.4* | -6.0 | 6.2 | 5.2 | 1.0 | 4.2 | 14.8
CCOC(=O)c1nn(-c2ccc(Br)cc2)cc1C(=O)c1cccc2ccccc12 | 0.4 | 1.6 | -4.9 | -4.5 | -2.1 | -8.3 | nt
CCOC(=O)N1CCC(N2C(=O)c3ccccc3C2Nc2cc(C(=O)OC)cc(C(=O)OC)c2)CC1 (centres undefined) | 58.9* | -1.2 | 0.6 | 21.0 | -1.7 | 2.6 | -1.3
CCOC(=O)N1CCN(C(=O)CCCn2c(=O)[nH]c3ccccc3c2=O)CC1 | -2.5 | -0.1 | 2.0 | 0.6 | 2.8 | 6.1 | nt
Cc1ccc(CS(=O)Cc2ccc(C(=O)NCC(C)c3ccccc3)o2)cc1 (centres undefined) | 3.6 | -0.3 | 0.6 | 1.9 | -0.7 | -1.5 | nt
S=C(Nc1ccc(N2CCOCC2)cc1)Nc1ccc2nc(-c3ccco3)c(-c3ccco3)nc2c1 | 49.8* | 3.0 | -2.6 | 50.5* | 17.7 | 4.5 | 5.5
O=C(COc1c(Cl)cc(Cl)cc1Cl)c1ccc(Cl)cc1 | -5.0 | -5.0 | 1.1 | 0.1 | 1.1 | -1.2 | nt
[O-][N+]1=c2ccc(Nc3ccccc3)cc2=NC12CCCCC2 | 57.9* | 5.7 | 0.3 | 4.1 | 5.3 | 1.7 | 34.9*
COCCCNC(=O)c1ccc(Cn2c(=O)c3ccccc3n(Cc3ccccc3C#N)c2=O)cc1 | 2.7 | 0.0 | -0.2 | 0.1 | 1.9 | 0.4 | nt
O=S1(=O)CCO[C@H]2Cc3ccccc3[C@H]2N1Cc1ccc(Cl)cc1 | 37.7* | 0.2 | -4.8 | 10.7 | 1.9 | -3.1 | 5.6
O=C(O)c1ccc2cccc(O)c2n1 | 39.2* | -0.9 | -1.9 | -2.6 | 2.5 | -0.6 | 22.2
CCC1Cc2c(nc(N)c3c(N)nc(N4CCCCC4)c(C#N)c23)O1 (centres undefined) | 0.9 | -2.5 | 10.2 | 16.6 | 7.7 | 7.7 | nt
CC(=O)Nc1ccc(S(=O)(=O)NC2CC(=O)N(c3ccc(C)c(C)c3)C2)cc1 (centres undefined) | 2.8 | -10.4 | 4.5 | 6.8 | -2.8 | 5.0 | nt
SMILES | GSTO1 counter | PAD4 FP inh | LYPLA1 inh | PME-1 inh | Fam108B counter | LYPLA2 inh | GSTO1 inh conf | others
CC(=O)N1N=C(c2ccccc2)OC1c1ccc([N+](=O)[O-])s1 (centres undefined) | 41.2* | -12.8 | -3.7 | -4.7 | 1.0 | -1.6 | 13.8
CCCCn1c(N)c(N(C)C(=O)c2cn(-c3ccccc3)nc2-c2ccccc2)c(=O)[nH]c1=O | nt | -9.3 | 1.3 | -0.6 | nt | -1.3 | nt
CCc1n[nH]c(=S)n1/N=C/c1c(O)ccc2ccccc12 | 37.8* | -0.6 | 4.9 | 5.0 | -0.2 | 6.7 | 7.7
Cn1cccc1/C=C1\SC(=S)N(NC(=O)c2ccccc2O)C1=O | 19.0 | -8.9 | -4.0 | -0.6 | 1.2 | -5.3 | nt
COC(=O)CNc1cc(S(=O)(=O)N2CCCCC2)ccc1Oc1ccc(C(=O)OC)cc1 | 7.6 | 1.6 | 3.2 | 1.0 | 2.8 | -2.1 | nt
COc1ccc(-c2ccc(-c3nc4c(c(=O)[nH]c(=O)n4Cc4ccccc4)n3C)o2)c([N+](=O)[O-])c1 | 4.2 | -2.8 | -5.1 | 3.3 | 0.8 | -5.8 | nt
COc1ccccc1NS(=O)(=O)c1ccc2nc(CCl)[nH]c2c1 | 85.1* | 2.2 | -1.0 | 6.5 | 6.8 | 5.8 | 91.0* | GSTO1 ABPP inh=68.0
O=[N+]([O-])c1cncc([N+](=O)[O-])c1Nc1cccc(O)c1 | 70.0* | 6.3 | -0.2 | -2.4 | 2.3 | -4.2 | 13.2
CCCc1ccccc1OCCNS(=O)(=O)c1cc2c(cc1C)OCC(=O)N2 | 43.2* | 3.5 | -5.2 | -3.0 | 4.3 | -1.5 | 30.3
CC(=O)Nc1nc(C)c(C(C)C)s1 | 4.2 | 2.3 | -0.2 | 0.6 | -8.1 | 6.4 | nt
CCC(NC(C)C)C(O)c1ccc(O)c(O)c1 (centres undefined) | 50.0* | -3.0 | -0.3 | -5.6 | -2.0 | -1.5 | 2.4
NC(CO)C(=O)NNCc1ccc(O)c(O)c1O (centres undefined) | 88.4* | -11.3 | -18.2 | -17.3 | 6.4 | -30.9 | 71.6*
O=C(Cc1ccc(F)cc1)Nc1ccc(Cl)cn1 | 2.0 | -1.9 | 2.1 | -3.8 | -3.5 | 4.5 | nt
O=C(CNC(=O)c1cccs1)N=Nc1c(O)[nH]c2ccc([N+](=O)[O-])cc12 | 39.4* | -7.5 | -1.7 | 0.4 | 4.5 | -3.9 | 25.0
Oc1ccc(/C=N/N=C/c2ccc(O)c(O)c2)cc1O | 39.4* | 2.5 | -9.8 | -26.3 | -8.7 | -10.3 | 17.9
CCOC(=O)c1cccc(C(=O)Nc2nc3ccc(OC)cc3s2)n1 | 53.4* | -6.7 | 1.1 | -43.3 | -6.2 | -5.8 | 5.3
O=S(=O)(c1ccccc1)N(CC1CO1)c1cc(Cl)ccc1Cl (centres undefined) | 92.1* | 1.4 | -2.5 | -0.7 | 10.3 | 4.8 | 94.0* | GSTO1 ABPP inh=51.0
CCN(CC)CCCNC(=S)N1CCC(c2nc3ccccc3[nH]2)CC1 | 5.0 | -2.1 | -1.1 | -6.6 | -4.9 | -1.6 | nt
CCOC(=O)C(Cc1ccc(O)cc1)NC(=O)CCc1c[nH]c2ccccc12 (centres undefined) | 38.1* | -1.7 | 0.1 | 5.0 | -4.7 | 5.3 | 4.7
